About 14,000 (4.5%) of roughly 310,000 compounds showed an effect of 50% or more. Effects have a minus sign here. Many of the other results were omitted from the sample, so strong results are more common in it than they were.
These compounds were tested against human ether-à-go-go-related gene (hERG) potassium channel (human, UniProt Q12809) (assay: primary screen, population patch clamp on CHO cells stably expressing hERG; higher = less effect of the substance).
Protocol: Briefly, Chinese hamster ovary (CHO) cells stably expressing the hERG channel were dislodged from tissue culture flasks and dispensed into PPC plates. […] During the recording, background leak currents were estimated by a 100 ms step to -80 mV from an initial holding potential of -70 mV and subtracted from the subsequent current measurement. The campaign was conducted in two phases using slight differences in recording protocol. In the first phase, the initial voltage pulse used a 100 ms step to -30 mV from a holding potential of -70 mV, a 2 s conditioning step to +25 mV, and a 2 s test step to -30 mV. During the second phase of the screen, the potential during the conditioning step was raised to +45 mV. In both phases of the campaign, a secondary voltage pulse was applied using the same parameters as the second phase initial pulse. The initial and secondary pulses were applied in the absence of compound, and upon application of 1 μM and 10 μM test concentrations. […]
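Note: peak tail current of the secondary pulse compared with the same well before compound.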

Chain of human ether-à-go-go-related gene (hERG) potassium channel (Q12809 whole entry, looked up): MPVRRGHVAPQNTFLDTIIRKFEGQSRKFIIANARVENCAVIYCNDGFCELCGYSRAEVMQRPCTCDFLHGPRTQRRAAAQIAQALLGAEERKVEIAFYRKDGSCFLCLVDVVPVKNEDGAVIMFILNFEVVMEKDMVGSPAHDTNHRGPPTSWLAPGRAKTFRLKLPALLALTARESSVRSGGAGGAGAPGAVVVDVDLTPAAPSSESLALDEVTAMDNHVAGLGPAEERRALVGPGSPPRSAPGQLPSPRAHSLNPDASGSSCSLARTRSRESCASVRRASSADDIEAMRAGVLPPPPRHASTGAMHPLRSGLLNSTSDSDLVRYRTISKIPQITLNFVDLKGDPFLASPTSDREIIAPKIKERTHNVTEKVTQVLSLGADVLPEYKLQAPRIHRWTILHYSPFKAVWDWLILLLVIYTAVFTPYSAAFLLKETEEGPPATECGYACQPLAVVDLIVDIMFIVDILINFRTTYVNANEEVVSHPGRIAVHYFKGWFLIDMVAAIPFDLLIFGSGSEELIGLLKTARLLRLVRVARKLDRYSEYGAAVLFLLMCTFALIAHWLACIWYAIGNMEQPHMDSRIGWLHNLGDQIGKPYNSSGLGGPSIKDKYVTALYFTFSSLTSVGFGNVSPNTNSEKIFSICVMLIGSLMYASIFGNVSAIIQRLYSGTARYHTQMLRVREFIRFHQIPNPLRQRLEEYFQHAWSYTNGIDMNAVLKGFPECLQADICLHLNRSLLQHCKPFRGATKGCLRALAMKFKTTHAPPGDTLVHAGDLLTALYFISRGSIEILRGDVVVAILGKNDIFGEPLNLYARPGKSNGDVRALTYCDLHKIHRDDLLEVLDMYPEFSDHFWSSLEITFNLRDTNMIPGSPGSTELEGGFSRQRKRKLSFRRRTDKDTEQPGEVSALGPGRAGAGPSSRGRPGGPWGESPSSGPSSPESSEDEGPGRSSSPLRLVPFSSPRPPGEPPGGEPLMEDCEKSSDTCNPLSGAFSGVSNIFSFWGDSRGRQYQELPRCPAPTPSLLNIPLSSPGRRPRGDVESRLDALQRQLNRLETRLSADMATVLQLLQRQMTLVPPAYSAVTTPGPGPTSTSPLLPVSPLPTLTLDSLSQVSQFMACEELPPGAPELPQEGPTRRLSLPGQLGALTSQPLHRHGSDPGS

How did the “hERG current change (%, negative = inhibition) at 10uM” value turn out when `COc1ccc(NC(=O)c2ccccc2OCc2c(C)noc2C)cc1OC` was run?
The value was -37.5%.

Which “hERG current change (%, negative = inhibition) at 10uM” value does the source give for `COc1ccc(CN2CCC(CO)(Cc3ccccc3)CC2)cc1Cn1cccn1` here?
Its value is -76.5%.

For `C1CCC(OCCN2CCN(CCOC3CCCCC3)CC2)CC1`, which “hERG current change (%, negative = inhibition) at 10uM” value is on record?
Its value is -37.1%.

Which “hERG current change (%, negative = inhibition) at 10uM” value does the source give for `COc1ccc(Cl)cc1NS(=O)(=O)c1cn(C)nc1C` here?
Its value is 7.1%.

For `CC(NC(=O)C1CCN(C(=O)[C@@H]2Cc3ccccc3CN2)CC1)c1ccccc1` (stereo partly shown), which “hERG current change (%, negative = inhibition) at 10uM” value is on record?
The value was -25.7%.

Which “hERG current change (%, negative = inhibition) at 10uM” value does the source give for `CCN1CCN(CCNC(=O)C2CCCN(Cc3nc(-c4cccc(Cl)c4)oc3C)C2)CC1` (stereo not shown) here?
Its value is -6.73%.

Which “hERG current change (%, negative = inhibition) at 10uM” value does the source give for `Cc1cc(C)cc(N(CC(=O)Nc2ccccc2-c2ccccc2)S(=O)(=O)c2ccccc2)c1` here?
The value was 13.1%.

How did the “hERG current change (%, negative = inhibition) at 10uM” value turn out when `Cc1sc2nc(CN3CCCCC3)nc(Nc3ccc4c(c3)OCCO4)c2c1C` was run?
Its value is -85.8%.

`COc1ccc(N=C2CCCN2CC(N)=O)cc1.Cl` was tested. Which “hERG current change (%, negative = inhibition) at 10uM” value did it give?
The value was -0.486%.

Which “hERG current change (%, negative = inhibition) at 10uM” value does the source give for `COc1ccc(OC)c(C(c2nnnn2Cc2ccccc2)N2CCN(C)CC2)c1.Cl` (stereo not shown) here?
Its value is 3.17%.

For `Cn1c(=O)c2c(nc(CN3CCN(C(=O)c4ccco4)CC3)n2Cc2ccc(Cl)cc2)n(C)c1=O`, which “hERG current change (%, negative = inhibition) at 10uM” value is on record?
The value was -64.8%.

Which “hERG current change (%, negative = inhibition) at 10uM” value does the source give for `O=C(c1cc(-c2ccccn2)nc2ccc(Cl)cc12)N1CCN(CCc2ccccc2)CC1` here?
The value was 6.73%.

With `COc1ccc(N2CCN(c3nc4ccccc4nc3NS(=O)(=O)c3ccccc3)CC2)cc1` as the compound, how does the “hERG current change (%, negative = inhibition) at 10uM” value read?
The value was 1.21%.

For `COc1cc(CCC(=O)N2CCN(c3cccc(C)c3C)CC2)cc(OC)c1OC`, which “hERG current change (%, negative = inhibition) at 10uM” value is on record?
Its value is -2.88%.

`Cc1ccc(-c2nc(C3CCCN(S(=O)(=O)c4ccc(C(F)(F)F)cc4)C3)no2)cc1` (stereo not shown) was tested. Which “hERG current change (%, negative = inhibition) at 10uM” value did it give?
Its value is 15%.

With `COc1cc(CN2CCN(C(=O)CC(C)C)CC2)cc(OC)c1O.O=C(O)C(=O)O` as the compound, how does the “hERG current change (%, negative = inhibition) at 10uM” value read?
Its value is -0.00662%.

Which “hERG current change (%, negative = inhibition) at 10uM” value does the source give for `CN1C(=O)C(=Cc2coc3ccccc3c2=O)C(=O)N(C)C1=O` here?
The value was 2.32%.

`CCc1ccc(OCC(=O)Nc2ccc(CN3CCCCC3)cc2)cc1` was tested. Which “hERG current change (%, negative = inhibition) at 10uM” value did it give?
Its value is -18%.

`O=C(NCc1cccc(Cl)c1)c1ccc(CS(=O)Cc2ccc(Cl)cc2)o1` (stereo not shown) was tested. Which “hERG current change (%, negative = inhibition) at 10uM” value did it give?
Its value is -62.1%.

With `CCOC(=O)C(Cc1ccc(OC)c([N+](=O)[O-])c1)NC(=O)CCC(=O)Nc1ccc(C)cc1` (stereo not shown) as the compound, how does the “hERG current change (%, negative = inhibition) at 10uM” value read?
Its value is -26.2%.

`O=C(O)c1cccc(CN2C(=O)SC(Nc3ccccc3)C2=O)c1` (stereo not shown) was tested. Which “hERG current change (%, negative = inhibition) at 10uM” value did it give?
Its value is 2.16%.

With `O=C1c2ccccc2C(=O)N1CCc1nn[nH]n1` as the compound, how does the “hERG current change (%, negative = inhibition) at 10uM” value read?
Its value is 17%.

Which “hERG current change (%, negative = inhibition) at 10uM” value does the source give for `COc1ccc(S(=O)(=O)NCC2CCCN(Cc3ccc(C)o3)C2)cc1` (stereo not shown) here?
Its value is -25.5%.

Which “hERG current change (%, negative = inhibition) at 10uM” value does the source give for `CCC(C(=O)OCCOCCN(CC)CC)c1ccccc1` (stereo not shown) here?
Its value is 1.01%.

With `COc1ccc(OC)c(C2/C(=C(/O)c3ccc(C)cc3)C(=O)C(=O)N2Cc2ccco2)c1` (stereo not shown) as the compound, how does the “hERG current change (%, negative = inhibition) at 10uM” value read?
Its value is -7.22%.

For `Cc1ccc(S(=O)(=O)N(C)c2ccc(OCC(=O)Nc3nc(-c4ccccc4)cs3)cc2)cc1`, which “hERG current change (%, negative = inhibition) at 10uM” value is on record?
The value was 14.3%.

With `O=S(=O)(NCC(c1cccnc1)N1CCOCC1)c1ccccc1` (stereo not shown) as the compound, how does the “hERG current change (%, negative = inhibition) at 10uM” value read?
The value was 4.6%.

Which “hERG current change (%, negative = inhibition) at 10uM” value does the source give for `Cc1ccccc1C(=O)N1CCC(C(=O)OCc2nc(N)nc(Nc3ccccc3)n2)CC1` here?
The value was -33.6%.

`CCOC(=O)c1[nH]ncc1CN1CCN(Cc2ccc(C)cc2)C(CCO)C1` (stereo not shown) was tested. Which “hERG current change (%, negative = inhibition) at 10uM” value did it give?
The value was -38.8%.

How did the “hERG current change (%, negative = inhibition) at 10uM” value turn out when `CC(C)N1CCN(Cc2cccc([N+](=O)[O-])c2)CC1` was run?
The value was -2.13%.

Which “hERG current change (%, negative = inhibition) at 10uM” value does the source give for `COc1cc(NC(=O)c2cc(C(C)C)on2)c(OC)cc1Cl` here?
Its value is 3.16%.

For `CCN1CCN(c2nc(-c3ccncc3)nc3ccccc23)CC1`, which “hERG current change (%, negative = inhibition) at 10uM” value is on record?
Its value is -77.8%.

For `O=C(NCCN1CCN(c2ccccc2)CC1)c1cccc(Br)c1`, which “hERG current change (%, negative = inhibition) at 10uM” value is on record?
The value was -60.2%.

For `COc1ccsc1NC(=O)OCc1ccc(Cl)cc1`, which “hERG current change (%, negative = inhibition) at 10uM” value is on record?
Its value is -77.8%.

How did the “hERG current change (%, negative = inhibition) at 10uM” value turn out when `O=C(NC(=S)NCCc1ccccc1)c1ccco1` was run?
Its value is 10.2%.

For `CCOC(=O)C1CCCN(C(=O)COc2ccc(N(C)S(=O)(=O)c3ccc(F)cc3)cc2)C1` (stereo not shown), which “hERG current change (%, negative = inhibition) at 10uM” value is on record?
Its value is -66.5%.

Which “hERG current change (%, negative = inhibition) at 10uM” value does the source give for `COc1cccc(OCC(O)CN2CCN(c3ccccn3)CC2)c1.Cl` (stereo not shown) here?
The value was -12.7%.

For `COc1ccc(OC)c(/C=N/N(CCC#N)C2=NS(=O)(=O)c3ccccc32)c1`, which “hERG current change (%, negative = inhibition) at 10uM” value is on record?
The value was 6.86%.

Which “hERG current change (%, negative = inhibition) at 10uM” value does the source give for `Br.C=CCn1c(=N)n(CC(=O)c2ccccc2)c2ccccc21` here?
The value was -23.9%.

Which “hERG current change (%, negative = inhibition) at 10uM” value does the source give for `Cc1ccccc1NC(=S)NCC1CCN(C(C)c2ccccc2)C1` (stereo not shown) here?
Its value is 6.64%.

— article PMC4336329 (PLoS ONE, 2015)
